Source: PubChem BioAssay (EPA / NIEHS)
Inconclusive results are not listed. The source made the active and inactive calls. Rule for the calls: active = hit-call score of the fitted dose curve at least 0.9, where 1 is the maximum; inconclusive = response in the unintended direction; inactive = score below 0.9. Peptide text beside a SMILES is read from it.

Experiments:
[1] = molecular target: Estrogen receptor (Homo sapiens) (UniProt P03372); experiment: OT_ER_ERaERa_0480: Odyssey Thera (OT) 8-hour HEK293T Protein-Complementation Assay for Estrogen Receptor-alpha/-alpha Homodimer (AID 2283351);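 note: rise in fluorescence from reassembled reporter fragments on ERα LBD homodimer in nucleus or whole cell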
Summary of the method: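 HEK293T cells stably expressing a PCA pair of ER alpha LBD (residues 310-547) were dosed for 8 hours. The gain in fluorescence intensity, nuclear for agonists and whole-cell for antagonists, was measured by laser scanning cytometry against DMSO vehicle.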

[2] = molecular target: T1, Estrogen receptor (Homo sapiens) + Estrogen receptor beta (Homo sapiens) (UniProt P03372+Q92731); experiment: OT_ER_ERaERb_0480: Odyssey Thera (OT) 8-hour HEK293T Protein-Complementation Assay for Estrogen Receptor-alpha/-beta Heterodimer (AID 2283352)
Summary of the method: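 Compound added to HEK293T cells carrying split-reporter-tagged ER-alpha and ER-beta LBDs, incubated 8 hours, then imaged by laser scanning cytometer. Signal rise in nucleus, or nucleus and cytoplasm, over vehicle was fitted in the positive direction.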

[3] = molecular target: Androgen Receptor/SRC-1 Co-activator, AR (gene 367) (UniProt P10275); experiment: OT_AR_ARSRC1_0960: Odyssey Thera (OT) 16-hour HEK293T Protein-Complementation Assay for Androgen Receptor/SRC-1 Co-activator (AID 2283353);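 note: actives raise the signal above DMSO so potency reflects increased AR and SRC-1 complex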
Summary of the method: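 Endpoint is gain-of-signal N/C fluorescence ratio in the 488 nm channel versus DMSO, from at least 400 cells per image, measured 16 h post-dosing. Cells: HEK293T stably carrying split-Venus AR/SRC-1 complementation constructs.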

[4] = molecular target: Androgen Receptor/SRC-1 Co-activator, AR (gene 367) (UniProt P10275); experiment: OT_AR_ARSRC1_0480: Odyssey Thera (OT) 8-hour HEK293T Protein-Complementation Assay for Androgen Receptor/SRC-1 Co-activator (AID 2283354);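 note: hits raise the complementation signal above DMSO so AC50 marks enhancers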
Summary of the method: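 Split-Venus PCA, stable HEK293T, AR/SRC-1 fusions; 8 h exposure. Readout: 488nm N/C fluorescence ratio, ≥400 cells/image; fitted upward vs DMSO baseline.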

[5] = molecular target: rat Mineralocorticoid Receptor (MR), Nr3c2 (gene 25672) (UniProt P22199); experiment: NVS_NR_rMR: NovaScreen (NVS) Nuclear Receptor Binding Assay for rat Mineralocorticoid Receptor (MR) (AID 2283355)
Summary of the method: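 Radioligand displacement, scintillation readout; tissue source adrenalectomized rat brain supernatant. Read 24 h post-dose. Screened in duplicate at 25 uM, DMSO negative control, controls on every plate; actives re-run in concentration series.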

[6] = molecular target: T1, Estrogen receptor (Homo sapiens) + Estrogen receptor beta (Homo sapiens); experiment: OT_ER_ERaERb_1440: Odyssey Thera (OT) 24-hour HEK293T Protein-Complementation Assay for Estrogen Receptor-alpha/-beta Homodimer (AID 2283356);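 note: heteromer of ER alpha and ER beta binding domains; hits raise reporter fluorescence and both agonists and antagonists give an increase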
Summary of the method: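 Stable HEK293T PCA line, ERα LBD 310-547 + ERβ LBD 263-489 fused to reporter fragments; 24 h treatment; fluorescence read by laser scanning cytometry; positive fitting direction relative to DMSO.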

[7] = molecular target: Estrogen receptor beta (Homo sapiens) (UniProt Q92731); experiment: OT_ER_ERbERb_0480: Odyssey Thera (OT) 8-hour HEK293T Protein-Complementation Assay for Estrogen Receptor-beta/-beta Homodimer (AID 2283357);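 note: active means signal gain over DMSO baseline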
Summary of the method: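 Homodimerization of ER-beta LBD measured by protein-fragment complementation in HEK293T; 8 h dosing; fixed, Draq5 counterstain; fluorescence intensity gain over DMSO baseline, positive fitting direction; laser scanning cytometry.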

[8] = molecular target: human Peroxisome Proliferator-activated Receptor alpha (PPARa), PPARA (gene 5465) (UniProt Q07869); experiment: NVS_NR_hPPARa: NovaScreen (NVS) Nuclear Receptor Binding Assay for human Peroxisome Proliferator-activated Receptor alpha (PPARa) (AID 2283359);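 note: activity means loss of TR-FRET signal versus DMSO baseline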
Summary of the method: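 TR-FRET signal measured at 1 h post-dosing; loss-of-signal versus DMSO negative control taken as activity. Extracted gene-protein, cell-free format. Initial single-point duplicates at 25 uM, then concentration-response retests.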

Chain of Androgen Receptor/SRC-1 Co-activator, AR (gene 367) (P10275 whole entry, looked up, the tested form may be a part): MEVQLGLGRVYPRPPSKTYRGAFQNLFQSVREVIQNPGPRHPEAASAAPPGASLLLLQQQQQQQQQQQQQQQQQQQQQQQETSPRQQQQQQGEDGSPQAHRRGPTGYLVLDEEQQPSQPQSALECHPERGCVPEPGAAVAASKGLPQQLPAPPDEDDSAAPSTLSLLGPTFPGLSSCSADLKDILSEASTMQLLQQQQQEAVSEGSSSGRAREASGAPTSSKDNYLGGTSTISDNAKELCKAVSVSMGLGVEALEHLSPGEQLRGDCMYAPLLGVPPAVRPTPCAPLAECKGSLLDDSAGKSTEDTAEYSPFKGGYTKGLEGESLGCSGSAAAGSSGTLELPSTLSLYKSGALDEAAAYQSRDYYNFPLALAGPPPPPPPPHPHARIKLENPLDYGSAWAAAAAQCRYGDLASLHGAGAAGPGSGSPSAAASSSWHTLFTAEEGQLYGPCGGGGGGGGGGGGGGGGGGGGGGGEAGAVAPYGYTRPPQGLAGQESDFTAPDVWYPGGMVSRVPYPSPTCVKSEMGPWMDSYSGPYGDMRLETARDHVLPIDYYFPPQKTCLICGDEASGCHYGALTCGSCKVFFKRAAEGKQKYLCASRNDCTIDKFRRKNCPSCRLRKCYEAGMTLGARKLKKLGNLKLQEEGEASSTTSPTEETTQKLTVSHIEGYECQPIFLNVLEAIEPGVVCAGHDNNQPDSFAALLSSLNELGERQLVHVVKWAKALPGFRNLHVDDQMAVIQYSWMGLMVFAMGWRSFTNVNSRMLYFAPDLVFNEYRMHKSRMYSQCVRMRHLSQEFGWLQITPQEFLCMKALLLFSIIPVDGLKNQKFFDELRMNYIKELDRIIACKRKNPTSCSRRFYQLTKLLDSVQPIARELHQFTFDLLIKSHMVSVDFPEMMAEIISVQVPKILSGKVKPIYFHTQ
Chain of Estrogen receptor (Homo sapiens) (P03372 whole entry, looked up, the tested form may be a part): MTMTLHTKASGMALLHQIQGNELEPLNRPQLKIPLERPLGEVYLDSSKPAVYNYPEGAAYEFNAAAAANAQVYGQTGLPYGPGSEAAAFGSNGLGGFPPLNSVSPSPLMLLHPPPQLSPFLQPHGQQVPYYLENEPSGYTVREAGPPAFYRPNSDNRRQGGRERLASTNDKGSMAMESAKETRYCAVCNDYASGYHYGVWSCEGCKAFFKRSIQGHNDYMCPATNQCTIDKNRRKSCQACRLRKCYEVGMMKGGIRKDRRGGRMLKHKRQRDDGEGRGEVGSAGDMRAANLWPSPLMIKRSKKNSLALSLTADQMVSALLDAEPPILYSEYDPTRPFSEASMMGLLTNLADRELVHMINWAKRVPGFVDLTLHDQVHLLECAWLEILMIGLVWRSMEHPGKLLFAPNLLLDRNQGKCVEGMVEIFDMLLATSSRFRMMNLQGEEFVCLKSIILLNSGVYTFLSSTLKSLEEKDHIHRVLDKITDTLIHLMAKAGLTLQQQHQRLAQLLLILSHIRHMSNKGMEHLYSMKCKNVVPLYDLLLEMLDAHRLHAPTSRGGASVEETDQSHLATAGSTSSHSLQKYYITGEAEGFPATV
T1 sequence (P03372 whole entry, looked up): as the sequence (P03372 whole entry, looked up, the tested form may be a part) above
T1 sequence (Q92731 whole entry, looked up): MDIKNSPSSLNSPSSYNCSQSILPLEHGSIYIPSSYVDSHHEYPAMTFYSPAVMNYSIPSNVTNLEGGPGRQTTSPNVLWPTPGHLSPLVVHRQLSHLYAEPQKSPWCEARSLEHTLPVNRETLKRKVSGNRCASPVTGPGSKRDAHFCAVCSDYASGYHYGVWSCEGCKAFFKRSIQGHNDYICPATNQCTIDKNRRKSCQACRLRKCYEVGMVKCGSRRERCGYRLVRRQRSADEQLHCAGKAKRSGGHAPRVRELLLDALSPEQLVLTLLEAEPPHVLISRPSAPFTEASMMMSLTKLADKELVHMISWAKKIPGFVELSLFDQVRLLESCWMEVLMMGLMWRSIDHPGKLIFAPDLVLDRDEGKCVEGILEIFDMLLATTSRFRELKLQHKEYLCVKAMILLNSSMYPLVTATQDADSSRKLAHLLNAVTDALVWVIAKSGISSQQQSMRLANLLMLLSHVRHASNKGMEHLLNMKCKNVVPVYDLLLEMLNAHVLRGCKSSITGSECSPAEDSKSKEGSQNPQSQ
Chain of Estrogen receptor beta (Homo sapiens) (Q92731 whole entry, looked up, the tested form may be a part): as the sequence (Q92731 whole entry, looked up) above
Chain of rat Mineralocorticoid Receptor (MR), Nr3c2 (gene 25672) (P22199 whole entry, looked up): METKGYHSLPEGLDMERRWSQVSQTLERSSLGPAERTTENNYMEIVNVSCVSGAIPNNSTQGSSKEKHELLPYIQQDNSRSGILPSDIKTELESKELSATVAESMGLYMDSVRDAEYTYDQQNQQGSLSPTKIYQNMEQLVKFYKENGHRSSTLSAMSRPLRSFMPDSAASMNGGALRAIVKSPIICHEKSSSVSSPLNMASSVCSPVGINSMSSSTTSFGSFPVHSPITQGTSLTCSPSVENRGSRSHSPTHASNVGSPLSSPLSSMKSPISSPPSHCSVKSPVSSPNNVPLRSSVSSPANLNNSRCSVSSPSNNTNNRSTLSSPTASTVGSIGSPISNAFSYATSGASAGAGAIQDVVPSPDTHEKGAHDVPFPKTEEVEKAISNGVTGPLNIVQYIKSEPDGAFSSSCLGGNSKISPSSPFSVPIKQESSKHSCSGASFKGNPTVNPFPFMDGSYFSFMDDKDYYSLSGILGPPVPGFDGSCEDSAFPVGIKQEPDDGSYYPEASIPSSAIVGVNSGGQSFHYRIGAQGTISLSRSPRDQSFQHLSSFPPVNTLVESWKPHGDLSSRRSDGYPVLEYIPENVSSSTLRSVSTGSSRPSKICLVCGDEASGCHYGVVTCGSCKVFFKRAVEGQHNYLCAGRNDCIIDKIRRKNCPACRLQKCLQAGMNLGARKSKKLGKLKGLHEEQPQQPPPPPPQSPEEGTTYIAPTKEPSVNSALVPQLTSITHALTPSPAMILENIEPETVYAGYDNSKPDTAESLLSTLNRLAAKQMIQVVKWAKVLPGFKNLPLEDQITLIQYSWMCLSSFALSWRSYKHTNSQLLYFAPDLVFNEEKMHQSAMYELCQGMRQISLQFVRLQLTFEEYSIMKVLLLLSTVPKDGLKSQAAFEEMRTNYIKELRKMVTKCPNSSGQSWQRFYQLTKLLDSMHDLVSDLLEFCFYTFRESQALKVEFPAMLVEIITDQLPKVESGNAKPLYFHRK
Chain of human Peroxisome Proliferator-activated Receptor alpha (PPARa), PPARA (gene 5465) (Q07869 whole entry, looked up): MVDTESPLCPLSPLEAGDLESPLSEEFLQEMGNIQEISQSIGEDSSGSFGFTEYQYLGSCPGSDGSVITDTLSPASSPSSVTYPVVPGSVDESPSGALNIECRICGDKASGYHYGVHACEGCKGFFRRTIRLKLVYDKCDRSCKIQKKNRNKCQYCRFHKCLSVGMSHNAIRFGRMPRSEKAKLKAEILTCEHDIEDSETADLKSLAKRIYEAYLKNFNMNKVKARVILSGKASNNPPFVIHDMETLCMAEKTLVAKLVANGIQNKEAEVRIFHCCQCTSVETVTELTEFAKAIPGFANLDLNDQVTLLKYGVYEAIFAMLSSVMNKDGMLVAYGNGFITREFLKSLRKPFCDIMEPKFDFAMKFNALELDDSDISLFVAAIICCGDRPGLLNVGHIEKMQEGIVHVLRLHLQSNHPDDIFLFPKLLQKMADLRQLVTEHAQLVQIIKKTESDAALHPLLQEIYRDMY

## CCc1occc(=O)c1O
[1]
  outcome: inactive

## O=C(O)CC(C(=O)O)S(=O)(=O)O (configuration not stated)
[1]
  outcome: inactive

## O=C(Oc1ccccc1)c1ccccc1O
[1]
  outcome: inactive

## N#Cc1ccc(C2CCCc3cncn32)cc1 (configuration not stated)
[1]
  outcome: inactive

## CC(C)(C)NC(=O)[C@H]1CC[C@H]2[C@@H]3CC[C@H]4NC(=O)C=C[C@]4(C)[C@H]3CC[C@]12C
[1]
  outcome: inactive

## C[Si]1(C)O[Si](C)(C)O[Si](C)(C)O[Si](C)(C)O[Si](C)(C)O1
[1]
  outcome: inactive

## CC(C)=CCCC(C)=CC#N
[1]
  outcome: inactive

## CC12CCC(CC1)C(C)(C)O2
[1]
  outcome: inactive

## Cc1ccc(C)c(OCCCC(C)(C)C(=O)O)c1
[1]
  outcome: inactive
[2]
  outcome: inactive
[3]
  outcome: inactive
[4]
  outcome: inactive
[5]
  outcome: inactive
[6]
  outcome: inactive

## CC(=O)/C=C/C1C(C)=CCCC1(C)C (configuration not stated)
[1]
  outcome: inactive

## O=C(O)c1cc(O)c2ccccc2c1O
[1]
  outcome: inactive

## CC1=NN(c2ccc(S(=O)(=O)O)cc2)C(=O)C1N=Nc1ccccc1 (configuration not stated)
[1]
  outcome: inactive

## CC(=O)c1ccccc1O
[1]
  outcome: inactive

## CC(=O)OCc1ccccc1
[1]
  outcome: inactive
[2]
  outcome: inactive
[3]
  outcome: inactive
[4]
  outcome: inactive
[6]
  outcome: inactive
[7]
  outcome: inactive

## CC(C)(C)N
[1]
  outcome: inactive

## COc1ccc(C(=O)c2ccccc2)c(O)c1
[1]
  AC50: 58.4 µM (active)
[2]
  AC50: 31 µM (active)
[3]
  outcome: inactive
[4]
  outcome: inactive
[6]
  AC50: 58.7 µM (active)
[7]
  AC50: 50 µM (active)

## CCCCCCC=O
[1]
  outcome: inactive

## Fc1ccc(Br)cc1
[1]
  outcome: inactive

## C=C[Si](OCCOC)(OCCOC)OCCOC
[1]
  outcome: inactive

## O=C(O)CCC(=O)O
[1]
  outcome: inactive

## CCC(C)(O)CCCC(C)C (configuration not stated)
[1]
  outcome: inactive

## CCC[Si](OC)(OC)OC
[1]
  outcome: inactive
[2]
  outcome: inactive
[3]
  outcome: inactive
[4]
  outcome: inactive
[6]
  outcome: inactive
[7]
  outcome: inactive

## COC(=O)[C@H](Cc1ccccc1)NC(=O)[C@@H](N)CC(=O)O (H-Asp-Phe-OMe)
[1]
  outcome: inactive

## Cc1cc(C)n(CO)n1
[1]
  outcome: inactive

## CCCCCCOc1ccc(N)cc1
[1]
  outcome: inactive

## O=C(OCCc1ccccc1)c1ccccc1
[1]
  outcome: inactive

## C/C=C/C=C/CCCCCCCO
[1]
  outcome: inactive

## CCC1COC(=O)O1 (configuration not stated)
[1]
  outcome: inactive

## CCCCCCCCCCCCCC(=O)OC(C)C
[1]
  outcome: inactive
[2]
  outcome: inactive
[3]
  outcome: inactive
[4]
  outcome: inactive
[6]
  outcome: inactive

## O=C(O)/C=C/c1ccccc1
[1]
  outcome: inactive

## CC(C)(c1ccccc1)c1ccc(Nc2ccc(C(C)(C)c3ccccc3)cc2)cc1
[1]
  outcome: inactive

## CC1=CC=C(C(C)C)CC1
[1]
  outcome: inactive

## C=C(C)C1CC=C(C)CC1 (configuration not stated)
[1]
  outcome: inactive

## CC(C)(C)C1CCC(=O)CC1
[1]
  outcome: inactive
[2]
  outcome: inactive
[6]
  outcome: inactive
[7]
  outcome: inactive

## CCOC(=O)c1ccccc1C
[1]
  outcome: inactive
[2]
  outcome: inactive
[6]
  outcome: inactive
[7]
  outcome: inactive

## N#Cc1ccc(C(c2ccc(C#N)cc2)n2cncn2)cc1
[1]
  outcome: inactive
[2]
  outcome: inactive
[3]
  outcome: inactive
[4]
  outcome: inactive
[6]
  outcome: inactive
[7]
  outcome: inactive

## CC(C)COC(=O)CC(C(=O)OCC(C)C)S(=O)(=O)O (configuration not stated)
[1]
  outcome: inactive
[2]
  outcome: inactive
[6]
  outcome: inactive
[7]
  outcome: inactive

## CCCCCCOC(=O)CCCCC(=O)OCCCCCC
[1]
  outcome: inactive
[2]
  outcome: inactive
[6]
  outcome: inactive
[7]
  outcome: inactive

## C=CCOC(=O)c1ccc(C(=O)OCC=C)c(C(=O)OCC=C)c1
[1]
  outcome: inactive
[2]
  outcome: inactive
[6]
  outcome: inactive
[7]
  outcome: inactive

## CC(=O)OC1CCCCC1C(C)(C)C (configuration not stated)
[1]
  outcome: inactive
[2]
  outcome: inactive
[3]
  outcome: inactive
[4]
  outcome: inactive
[6]
  outcome: inactive
[7]
  outcome: inactive

## CC(C)c1cc(C(C)C)cc(C(C)C)c1
[1]
  outcome: inactive
[2]
  outcome: inactive
[6]
  outcome: inactive
[7]
  outcome: inactive

## O=C(OCc1ccccc1)c1ccc(O)cc1
[1]
  AC50: 18.9 µM (active)
[2]
  AC50: 4.92 µM (active)
[6]
  AC50: 33.6 µM (active)
[7]
  AC50: 3.98 µM (active)

## Oc1ccc(-c2ccccc2)c(Cl)c1
[1]
  AC50: 12.2 µM (active)
[2]
  AC50: 12.2 µM (active)
[3]
  AC50: 40 µM (active)
[4]
  AC50: 31.5 µM (active)
[6]
  AC50: 15.9 µM (active)
[7]
  outcome: inactive
[8]
  outcome: inactive

## COC(=O)c1ccccc1C
[1]
  outcome: inactive
[2]
  outcome: inactive
[6]
  outcome: inactive

## CCCCOCCOC(=O)COc1ccc(Cl)cc1Cl
[1]
  outcome: inactive
[2]
  outcome: inactive
[6]
  outcome: inactive

## COc1ccc(-c2coc3cc(O)cc(O)c3c2=O)cc1
[1]
  AC50: 12.3 µM (active)
[2]
  AC50: 2.91 µM (active)
[6]
  AC50: 5.37 µM (active)
[7]
  AC50: 2.05 µM (active)

## CCCCCCCCCC(C)=O
[1]
  AC50: 68.5 µM (active)
[2]
  outcome: inactive
[3]
  outcome: inactive
[4]
  outcome: inactive
[6]
  outcome: inactive
[7]
  outcome: inactive

## COc1cc(O)c(C(=O)c2ccccc2)cc1S(=O)(=O)O
[1]
  outcome: inactive
[2]
  outcome: inactive
[3]
  outcome: inactive
[4]
  outcome: inactive
[6]
  outcome: inactive
[7]
  outcome: inactive

## CCCCNC(=S)NCCCC
[1]
  outcome: inactive
[2]
  outcome: inactive
[6]
  outcome: inactive
[7]
  outcome: inactive

## c1ccc(Nc2cccc3ccccc23)cc1
[1]
  AC50: 35.2 µM (active)
[2]
  AC50: 24.8 µM (active)
[6]
  AC50: 47.1 µM (active)
[7]
  AC50: 29.1 µM (active)

## CC1(C)[C@@H]2CC[C@@]1(C)C(=O)C2
[1]
  outcome: inactive
[2]
  outcome: inactive
[6]
  outcome: inactive
[7]
  outcome: inactive

## CCCCNS(=O)(=O)c1ccccc1
[1]
  outcome: inactive
[2]
  outcome: inactive
[6]
  outcome: inactive
[7]
  outcome: inactive

## Cc1c(C(=O)c2c[nH]n(C)c2=O)ccc(S(C)(=O)=O)c1C1=NOCC1
[1]
  outcome: inactive
[2]
  outcome: inactive
[3]
  outcome: inactive
[6]
  outcome: inactive
[7]
  outcome: inactive

## CCCCCCCO
[1]
  outcome: inactive
[2]
  outcome: inactive
[6]
  outcome: inactive
[7]
  outcome: inactive

## CC(CCC(=O)O)(c1ccc(O)cc1)c1ccc(O)cc1
[1]
  outcome: inactive
[2]
  AC50: 39.1 µM (active)
[6]
  AC50: 60.1 µM (active)
[7]
  AC50: 31.8 µM (active)

## CCCCc1ccc(Cl)cc1
[1]
  outcome: inactive
[2]
  outcome: inactive
[6]
  outcome: inactive
[7]
  outcome: inactive

## CCOC(=O)C1=NOC(c2ccccc2)(c2ccccc2)C1
[1]
  outcome: inactive
[2]
  outcome: inactive
[6]
  outcome: inactive
[7]
  outcome: inactive

## O=C(O)c1ccc2c(c1)C(=O)OC2=O
[1]
  outcome: inactive
[2]
  outcome: inactive
[3]
  outcome: inactive
[6]
  outcome: inactive
[7]
  outcome: inactive

## CCCCCC(=O)OCC
[1]
  outcome: inactive
[2]
  outcome: inactive
[6]
  outcome: inactive
[7]
  outcome: inactive

## CCCCCCCCCCCCc1ccc(O)cc1
[1]
  AC50: 2.48 µM (active)
[2]
  AC50: 1.86 µM (active)
[6]
  AC50: 1.14 µM (active)
[7]
  AC50: 0.853 µM (active)

## CCCCCCCCC(CO)CCCCCC (configuration not stated)
[1]
  outcome: inactive
[2]
  outcome: inactive
[6]
  outcome: inactive
[7]
  outcome: inactive

## CCCCC(C=O)CC (configuration not stated)
[1]
  outcome: inactive
[2]
  outcome: inactive
[6]
  outcome: inactive
[7]
  outcome: inactive

## CCCCC(=O)O
[1]
  outcome: inactive
[2]
  outcome: inactive
[6]
  outcome: inactive

## CO[Si](C)(C)OC
[1]
  outcome: inactive
[2]
  outcome: inactive
[6]
  outcome: inactive
[7]
  outcome: inactive

## CCCCC(CC)COS(=O)(=O)O (configuration not stated)
[1]
  outcome: inactive
[2]
  outcome: inactive
[6]
  outcome: inactive

## CCOC(=O)c1ccc(C)cc1
[1]
  outcome: inactive
[2]
  outcome: inactive
[6]
  outcome: inactive

## CC(=O)OC(C)c1ccccc1 (configuration not stated)
[1]
  outcome: inactive
[2]
  outcome: inactive
[6]
  outcome: inactive
[7]
  outcome: inactive

## Oc1ccc(/C=C/c2cc(O)cc(O)c2)cc1
[5]
  outcome: inactive
